# A selection: hits, their analogues and other compounds. The true share with any hit is near 11%.
# IMPase cell inh: membrane-permeable compound that blocks inositol monophosphatase. 120,000 tested, under 10 active. CHO-M1 cells, IP1 accumulation, HTRF TR-FRET ratio. AID 901. inhibition (IP1 accumulation), % at 46.1 µM; active means well fitted curve in the direction sought with a large enough effect in the signal ratio, not every such curve was filed as active; inconclusive means small, poorly fitted or top-dose-only effect, or a change in a side signal; inactive means no such curve, though single readings can be large or run the other way; the % refers to the signal ratio;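 further: cells stimulated with carbachol in lithium chloride buffer; plate controls were DMSO basal wells for no effect and reference inhibitor wells for full effect; higher means more IMPase inhibition seen as more IP1 and lower FRET ratio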
#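 The IP-One HTRF competitive assay in carbachol-stimulated CHO-M1 cells quantifies cellular IP1. Compounds spanned up to 46 uM final, and activity is expressed as AC50 from concentration-response fits of the ratio and donor data.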
# PNC inhibitor: inhibitors of perinucleolar compartment assembly; PC3M PTB-GFP, PNC prevalence imaging, 16 h; hits give low values; activity change (PNC), negative = inhibition, % at 10 µM; actives 3.1% (n = 140,000); AID 2417;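 active means readout at or below -70, meaning at least 70% loss of cells showing the perinucleolar compartment, a nuclear body marking cancer cells; inconclusive means readout between -30 and a set limit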;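 further: plate controls were DMSO wells for no effect and camptothecin positive control wells for full effect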
#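 Read-out is percentage of cells bearing a perinucleolar compartment, from automated 20x imaging of fixed, Hoechst-stained PC3M PTB-GFP cells. Cells were seeded 4 h, then exposed 16 h to compound (23 nl of library stock) in duplicate plates.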
# IMPase Li cell: membrane-permeable IMPase blocker, potentiated with lithium; AID 1457; Potency, µM (series often up to 59.4 µM), for inactives: at the highest dose activity, negative = IMPase inhibition, actives largely listed as inhibitors; CHO-M1 cells, IP1 TR-FRET (IP-One), carbachol + lithium; actives 0.35% (n = 210,000);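 further: IP1 builds up when IMPase is blocked and the TR-FRET signal falls; potency means the concentration at half of the fitted maximal effect; plate controls were basal vehicle for no effect and high inhibitor control for full effect; nearly all actives have a fitted effect of over 50% in size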
#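 CHO cells stably expressing M1 receptor (2000/well, cultured 16–30 h) treated 30 min at 37C with compound plus low lithium. Cytosolic IP1 by TR-FRET (665/620 ratio and 620 channel) after 10 min lysis; AC50 by Hill fit.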
# ALDH1A1 inh: inhibitors of human aldehyde dehydrogenase 1A1. Potency, µM (highest dose often 75.3 µM), inactives show at the highest dose activity, negative = inhibition, hits mostly inhibitors. Purified ALDH1A1, NADH fluorescence, propionaldehyde substrate. actives 7.3% (n = 220,000); active means well fitted inhibition curve with a large enough effect, not every such curve was filed as active; inconclusive means small, poorly fitted or top-dose-only effect, or another doubt; inactive means no such curve, though single readings can be large or run the other way;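 further: potency means the concentration at half of the fitted maximal effect; plate controls were no enzyme wells and a reference inhibitor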
# NPSR antag: blocks cAMP signaling of the human neuropeptide S receptor. CHO-NPSR cells, cAMP TR-FRET, antagonist mode. Potency, µM (highest dose often 38.3 µM), for the others: at the highest dose activity change, negative = inhibition, usual class: inhibitors. Q6W5P4. AID 1461. actives 1% (n = 220,000); further: potency means the concentration at half of the fitted maximal effect; nearly all actives have a fitted effect of over 50% in size
# Target sequence (Q6W5P4 whole entry, looked up): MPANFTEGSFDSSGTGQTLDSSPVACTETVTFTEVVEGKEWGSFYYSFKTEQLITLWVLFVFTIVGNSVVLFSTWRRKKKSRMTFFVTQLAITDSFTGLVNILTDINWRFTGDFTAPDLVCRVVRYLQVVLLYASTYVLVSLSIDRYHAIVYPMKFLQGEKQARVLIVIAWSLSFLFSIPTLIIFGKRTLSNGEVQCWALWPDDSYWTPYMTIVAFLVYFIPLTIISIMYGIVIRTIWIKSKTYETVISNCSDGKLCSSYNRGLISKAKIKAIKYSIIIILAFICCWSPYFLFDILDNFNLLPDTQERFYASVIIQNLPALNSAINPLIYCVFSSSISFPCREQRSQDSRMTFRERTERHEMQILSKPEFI
# HPGD block: blocks human HPGD enzyme activity | purified HPGD, NADH fluorescence kinetic, PGE2 substrate | P15428 | Potency, µM, without a hit: at the top dose activity change, negative = inhibition, most hits filed as inhibitors | AID 894 | actives 4.3% (n = 150,000); active means well fitted inhibition curve with a large enough effect, not every such curve was filed as active; inconclusive means small, poorly fitted or top-dose-only effect, or another doubt; inactive means no such curve, though single readings can be large or run the other way; further: potency means the concentration at half of the fitted maximal effect
# Target sequence (P15428 whole entry, looked up): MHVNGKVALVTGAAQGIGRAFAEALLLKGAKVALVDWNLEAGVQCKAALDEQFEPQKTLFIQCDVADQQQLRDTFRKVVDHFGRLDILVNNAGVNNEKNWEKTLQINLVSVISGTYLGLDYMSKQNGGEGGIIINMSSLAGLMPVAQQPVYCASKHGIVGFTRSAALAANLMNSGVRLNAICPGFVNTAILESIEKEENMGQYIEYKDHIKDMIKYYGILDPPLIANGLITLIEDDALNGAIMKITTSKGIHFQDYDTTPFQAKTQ
#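 NADH formation kinetics: reaction with 30 uM PGE2 and 1 mM NAD+ (final), 20 nM enzyme, Tris-HCl pH 8 with Tween 20, after 15 min compound preincubation at room temperature. Fluorescence change, last versus first of five reads.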
# Starred values were filed as active, the others as inactive; u = inconclusive; x = no result given; [ ] = remark or other dose. Unless noted, the call rests on the fitted dose curve; in most records, active means well fitted curve in the direction sought with a large enough effect; inconclusive means small, poorly fitted or top-dose-only effect, or another doubt; inactive means no such curve, though single readings can be large; an effect the other way counts as inactive or inconclusive. Unless noted, on the % scale 0 is the no-effect control and ±100 the full control effect.
SMILES,IMPase cell inh,PNC inhibitor,IMPase Li cell,ALDH1A1 inh,NPSR antag,HPGD block
O=C(NC1CCCCC1)C(=S)NCc1ccccc1,x,x,15.1%,-13.7%,-18.8%,x
CCOc1ccc(Br)cc1S(=O)(=O)Nc1cccc(S(=O)(=O)N(C)C)c1,x,-26.2,9.8%,20µM*,-0.4%,-6.7%
O=C(COc1ccc(C(=O)c2ccc(F)cc2)cc1)NCc1ccc(F)cc1,11.3,8.1,12.4%,-13.5%,-5.0%[46.1 µM],-17.1%
Cc1nonc1C(=O)N/N=C/c1ccc(O)c(O)c1,3.5,-16.3,-5.2%,-8.5%,22.0%,31.6µM*
CC(NC(=O)NC(N)=O)(C(F)(F)F)C(F)(F)F,-7.7,-108.8*,-3.1%[38.3 µM],-0.3%,7.2%[46.1 µM],-4.5%
CCOc1ccc(NC2c3ccccc3C(=O)N2Cc2ccco2)cc1 (configuration not stated),13.6,-7.6,13.9%,5.62µM*,5.6%,-21.2%
Cc1ccc(-n2nc(C(=O)c3ccccc3)n3c(=O)cc(-c4ccccc4)nc23)cc1,-2.1,22.9,-1.4%[38.3 µM],-2.2%,u,-7.4%
Cc1ccc(NC(=O)CCS(=O)(=O)c2cccc3nonc23)cc1,x,x,2.7%,u,1.9%,x
CS[C@@H](CC(=O)O)C(=O)O,x,x,-4.7%,-2.4%[13.5 µM],x,-10.8%
Cc1ccc(-c2csc(NC(=O)c3cccc(N4C(=O)CCC4=O)c3)n2)o1,-8.2,35.5,1.4%,3.55µM*,3.1%[46.1 µM],u
COC(=O)C(CCCCN1C(=O)C2C3C=CC(C3)C2C1=O)N1C(=O)C2C3C=CC(C3)C2C1=O (configuration not stated),-7.3,24.7,7.0%[38.3 µM],u,7.9%[46.1 µM],-13.8%
CCOC1(NC(=O)c2ccccc2)C(C)=CC(=O)C=C1C,-1.6,39.0,-4.9%[38.3 µM],0.1%,-0.4%[46.1 µM],-3.2%
N/C(=N\OC(=O)c1ccccc1Cl)c1ccccc1,11.9,78.7,-9.2%[38.3 µM],-10.3%,-4.1%[46.1 µM],11.2µM*
COC(=O)C1=C(C)Nc2nnnn2C1c1cccs1 (configuration not stated),1.3,u,31.0%[38.3 µM],2.82µM*,-5.6%[46.1 µM],15.8µM*
COc1ccc(CCNC(=O)Nc2ccc([N+](=O)[O-])cc2)cc1OC,x,x,10.5%,-12.3%,-20.6%,x
O=C(Oc1ccccc1)c1cc2ccccc2o1,-7.9,-5.9,13.9%[38.3 µM],-3.6%,1.4%[46.1 µM],-13.0%
O=C(c1ccccc1)N1CCCCCC1,x,23.4,-4.1%,7.3%,4.3%,4.47µM*
COC(=O)C1=C(C)OC(N)=C(C#N)C1c1ccc(OC)c(CSc2ccccn2)c1 (configuration not stated),15.6[1.84 µM],-87.2*,26.7%[38.3 µM],u,-11.6%[46.1 µM],-17.8%
Cc1ccc(O)c(-c2cc(-c3ccccc3C)[nH]n2)c1,12.2,22.8,27.8%[38.3 µM],5.8%,12.8%[46.1 µM],22.4µM*
Cc1ccc(-n2c(SCC(=O)Nc3ccc4c(c3)OCO4)nnc2-c2cccs2)cc1,-4.8,14.8,4.6%[38.3 µM],-3.4%,-25.3%[46.1 µM],-29.6%
CCCn1cc(SCC(=O)NCc2ccco2)c2ccccc21,5.8,-21.9,18.4%[38.3 µM],u,-15.4%[46.1 µM],17.8µM*
C=CCN1C(c2ccccc2)=CS/C1=C(\C#N)c1nnc2n1CCCCC2,u,-18.1,7.8%[38.3 µM],17.8µM*,-20.9%[46.1 µM],25.1µM*
CCOC(=O)N1CCC(N2C(=O)c3ccc(C(=O)NCc4ccc(F)cc4)cc3C2=O)CC1,-7.0,13.9,5.3%,-3.9%,-13.9%,-8.8%
O=C(NC1CC2CCCC(C1)N2S(=O)(=O)c1ccccc1)C1CCCCC1 (configuration not stated),7.6,84.0,7.6%[38.3 µM],28.2µM*,-13.4%[46.1 µM],-11.0%
N#CC1(C#N)CC(C=O)=C(N)C1(C#N)CC(=O)C12CC3CC(CC(C3)C1)C2 (configuration not stated),6.5,18.2,-3.2%,17.8µM*,-16.2%[46.1 µM],-1.7%
SMILES,IMPase cell inh,PNC inhibitor,IMPase Li cell,ALDH1A1 inh,NPSR antag,HPGD block
CC(=O)Nc1ccc(OCCOc2ccc([N+](=O)[O-])cc2)cc1,x,x,x,x,14.6%,x
O=C(O)CCC(=O)N1CCc2cc(S(=O)(=O)Nc3ccc4c(c3)OCCO4)ccc21,3.5,19.2,-2.8%[38.3 µM],6.9%,2.1%[46.1 µM],25.1µM*
COC(=O)c1ccc(C)c(-n2c(C)cc(C=O)c2C)c1,x,-24.0,1.1%,1.78µM*,14.8%,-21.1%
CC(C)CC(NC(=O)c1ccc(Cl)cc1)C(=O)OCC(=O)c1ccc2c(c1)NC(=O)CO2 (configuration not stated),10.0,u,45.6%[38.3 µM],4.0%,10µM*,-6.8%
COc1cc(NC(=O)Cn2c(=O)n(CC3CCCO3)c(=O)c3ccccc32)cc(OC)c1 (configuration not stated),x,x,7.0%,u,-33.2%,x
COC(=O)CN1C(=O)C2(C(C#N)=C(N)Oc3c2c(C)nn3-c2ccccc2)c2ccccc21 (configuration not stated),-6.7,288.9,4.5%,0.141µM*,5.3%[46.1 µM],-13.0%
CCOC(=O)c1c(O)c2cc(Cl)ccc2n(CC)c1=O,x,x,x,20µM*,-0.1%,x
CCOC(=O)C1=C(C)SC2=NS(=O)(=O)CCN21,-3.0,16.5,-16.2%[38.3 µM],9.4%,-6.0%[46.1 µM],-5.3%
O=C(CCSCCC(=O)NCc1ccccc1)NCc1ccccc1,0.4,u,31.7%[38.3 µM],2.1%,10.2%[46.1 µM],-1.0%
CCN(CC)c1ccc(CN(C(=O)c2ccco2)C2CCS(=O)(=O)C2)cc1 (configuration not stated),3.8,u,10.5%[38.3 µM],22.4µM*,-4.1%[46.1 µM],-4.6%
Clc1ccccc1-c1nc(-c2ccccc2)n[nH]1,8.7,u,4.4%[38.3 µM],12.2%,-7.3%[46.1 µM],25.1µM*
CCN1C(=O)/C(=C/c2cnn(C)c2C)SC1=S,3.6,-10.5,25.1%[38.3 µM],u,-9.9%[46.1 µM],-1.1%
COc1ccc(CCNC(=O)/C=C\c2ccccc2)cc1OC,x,25.9,2.3%,-6.0%,1.4%,-14.7%
NC(=O)CSc1nnc(-c2ccc(S(=O)(=O)N3CCCCC3)cc2)n1-c1ccccc1,-0.7,u,-3.9%[38.3 µM],15.8µM*,-15.0%[46.1 µM],-26.0%
Cc1[nH]c2ccccc2c1/C=N/NC(=S)NC(C)C,x,x,4.3%,-1.0%,-14.3%,x
COc1ccc2cc3cc(C(=O)NCCCN4CCOCC4)oc3nc2c1,-4.3,29.6,-23.7%[38.3 µM],u,-1.4%[46.1 µM],u
C/C(=N\NC(=S)NC1CCCCC1)c1cccc(Br)c1,2.4,u,x,u,-14.8%[46.1 µM],x
O=S(=O)(c1ccc(Cl)cc1)N(CCCN1CCOCC1)Cc1cccs1,x,x,5.7%,12.6µM*,-11.1%,x
Nc1nc(NC(=O)c2ccco2)nn1-c1ccccc1,-4.0,-89.6*,-5.9%[38.3 µM],-5.8%,-18.7%[46.1 µM],-0.7%
CN(C)c1ccc(C=NCC2(O)CCOC(C)(C)C2)cc1 (configuration not stated),-0.7,25.5,20.2%[38.3 µM],0.447µM*,-16.8%[46.1 µM],-12.9%
CC(=O)N1CCC(=NNS(=O)(=O)c2cccc([N+](=O)[O-])c2)CC1,-10.0,-2.4,15.5%[38.3 µM],11.2µM*,6.5%[46.1 µM],-13.8%

# From PubChem
